HCMV inh = human cytomegalovirus inhibition | HFF cells, HCMV-luciferase reporter, 72 h; stronger effect = lower value | activity change, negative = inhibition, % at 57.5 µM | hit rate 4.5% among 410,000; in the data active = activity change below about -60%; inconclusive = no clear call, values can overlap the other calls; inactive = above about -39%
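Human foreskin fibroblasts infected with luciferase-reporter HCMV at MOI 1 PFU/cell, compounds at two doses. Luciferase measured 72 h post infection; normalized to buffer-only basal and Salinomycin (10uM) controls.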
Pf growth 48h = P. falciparum growth inhibition at 48 hours (one generation); P. falciparum luciferase growth in erythrocytes, 48 h; hit rate 5.9% among 310,000; Potency, µM (highest dose often 28.7 µM), actives largely listed as inhibitors
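Parasite viability was followed by luminescence of a genomically integrated firefly luciferase. Cultures held 0.1% parasitemia at 2% hematocrit (final), incubated under 5% CO2 at 37 C.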
Pf growth 96h = inhibits malaria parasite growth, 96 h; P. falciparum luciferase reporter growth, 96 h; Potency, µM (highest dose often 28.7 µM), hits mostly inhibitors; hit rate 6.9% among 320,000
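P. falciparum expressing integrated firefly luciferase grown in erythrocytes (2% hematocrit, 0.05% parasitemia final) with compounds for 96 hours at 37 C, 5% CO2. Growth inhibition read as loss of luminescence after adding luciferase detection reagent.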
FBPA Giardia inh = Giardia lamblia aldolase inhibition; A8B2U2; purified Giardia FBPA; Potency, µM (titrated, usually from 59.6 µM), most hits filed as inhibitors; hit rate 0.71% among 290,000; AID 2451; also: nearly all actives have a fitted effect of over 55% in size
Target sequence (A8B2U2 whole entry, looked up): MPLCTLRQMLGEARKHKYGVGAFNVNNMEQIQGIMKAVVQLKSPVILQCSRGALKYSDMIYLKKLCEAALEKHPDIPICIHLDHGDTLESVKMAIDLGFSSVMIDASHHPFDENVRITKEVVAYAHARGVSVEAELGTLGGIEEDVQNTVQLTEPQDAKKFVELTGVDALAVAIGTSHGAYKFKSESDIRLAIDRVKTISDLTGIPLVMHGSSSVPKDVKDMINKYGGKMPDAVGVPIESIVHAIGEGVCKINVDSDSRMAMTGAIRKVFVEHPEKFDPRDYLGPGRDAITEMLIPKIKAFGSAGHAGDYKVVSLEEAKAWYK
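Giardia FBPA (40 nM reagent) was preincubated 10 min at RT with compound (up to 57.5 uM final), then substrate plus GAPDH/TPI/NAD/arsenate coupling system with diaphorase/resazurin was added; resorufin fluorescence (525/598 nm) was read after 20 min.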
Sm TGR block = inhibitors of Schistosoma mansoni thioredoxin glutathione reductase; Potency, µM (titrated, usually from 114 µM), actives largely listed as inhibitors; hit rate 3% among 360,000; AID 485364; purified TGR, DTNB reduction, TNB absorbance 405 nm; also: nearly all actives have a fitted effect of over 60% in size
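TGR 20 nM + NADPH 100 uM (dispensed conc.), cpd preinc 15 min RT; start with NADPH (500 uM addition) then DTNB (15 mM addition). Kinetic TNB absorbance, 405 nm filter. Four-parameter Hill fit across titration.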
Numbers stand for hits; [ ] = dose if it differs, or a comment. A selection: hits, their analogues and other compounds. The true share with any hit is near 14%. Unless noted, calls follow the shape of the dose curve; as a rule, active = well fitted curve in the direction sought with a large enough effect; inconclusive = small, poorly fitted or top-dose-only effect, or another doubt; inactive = no such curve, though single readings can be large; an effect the other way counts as inactive or inconclusive.

What do the screens show for `COc1cc(C(=O)NNC(=S)NC(=O)c2ccccc2C)cc(OC)c1OC`?
HCMV inh: inactive; Pf growth 48h: inactive; Pf growth 96h: inactive; FBPA Giardia inh: inconclusive; Sm TGR block: inactive

Results for O=C(NCCCn1ccnc1)c1nn2c(C(F)(F)F)cc(-c3ccccc3)nc2c1Cl ?
HCMV inh: inactive; Pf growth 48h: 14.7µM; Pf growth 96h: inactive; FBPA Giardia inh: inactive; Sm TGR block: inactive

How did COC(=O)c1nn2c(C(F)(F)F)cc(-c3ccc(Br)o3)nc2c1Br do in these assays?
HCMV inh: inactive; Pf growth 48h: inactive; FBPA Giardia inh: inactive; Sm TGR block: 44.7µM

Results for Cc1ccc(S(=O)(=O)N2CCN(C(=O)CSc3nc(N)cc(=O)[nH]3)CC2)c(C)c1 ?
HCMV inh: inactive; Pf growth 48h: inactive; Pf growth 96h: inactive; FBPA Giardia inh: inactive; Sm TGR block: inactive

What do the screens show for `C=C(C)c1cccc(C(C)(C)NC(=O)NC(c2ccccc2)c2ccc(OC)cc2)c1` (centres undefined)?
HCMV inh: inactive; Pf growth 48h: inconclusive; Pf growth 96h: 11.7µM; FBPA Giardia inh: inactive; Sm TGR block: inactive

What do the screens show for `Cc1cc(Oc2cc(N)cc([N+](=O)[O-])c2)ccc1Cl`?
HCMV inh: inactive; Pf growth 48h: inactive; Pf growth 96h: 8.3µM; FBPA Giardia inh: inactive; Sm TGR block: inactive

What do the screens show for `COCCn1c(SCC(=O)N2CCCC2=O)nnc1-c1ccncc1`?
HCMV inh: inactive

What do the screens show for `COC(=O)CSCc1nc(-c2ccc(C(=O)OC)cc2)oc1C`?
HCMV inh: -63.5; Sm TGR block: inactive

Results for CCOc1ccc(S(=O)(=O)NCc2ccc(F)cc2)c2cccnc12 ?
HCMV inh: inactive; Pf growth 48h: inactive; Pf growth 96h: 6.6µM; FBPA Giardia inh: inactive; Sm TGR block: inactive

How did CCN(C(=O)COc1cc(=O)n(C)c2ccccc12)c1cccc(Cl)c1 do in these assays?
HCMV inh: -90.2; Pf growth 48h: inconclusive; Pf growth 96h: inconclusive; FBPA Giardia inh: inactive; Sm TGR block: inactive

What do the screens show for `CCOC(=O)c1cc(-c2ccc(OC)cc2)nc2c1c(C)nn2CCC#N`?
HCMV inh: inactive; Pf growth 48h: 5.2µM; FBPA Giardia inh: inactive; Sm TGR block: inactive

How did O=C(N/N=C/c1cccnc1)c1ccccc1OCc1ccc(Cl)cc1 do in these assays?
Pf growth 48h: inconclusive; Pf growth 96h: inactive; FBPA Giardia inh: inactive; Sm TGR block: inactive

Results for Cc1cccc(N2CCN(Cc3nnc(-c4ccccc4C)o3)CC2C)c1 (centres undefined) ?
HCMV inh: inactive; Sm TGR block: inactive

What do the screens show for `O=C1CC(Sc2nnnn2C2CCCCC2)C(=O)N1c1ccccc1` (centres undefined)?
HCMV inh: -69; Pf growth 48h: inactive; Pf growth 96h: inactive; FBPA Giardia inh: inactive; Sm TGR block: 3.2µM

Results for CCCCN(C)S(=O)(=O)c1ccc(C(=O)Nc2nnc(CSC)o2)cc1 ?
HCMV inh: inconclusive; Pf growth 48h: inconclusive; Pf growth 96h: 13µM; FBPA Giardia inh: inconclusive; Sm TGR block: inactive

How did Cn1cnnc1SCc1ccc(C(=O)N=Nc2c(O)n(Cc3ccc(Cl)cc3)c3ccccc23)cc1 do in these assays?
HCMV inh: inactive; Pf growth 48h: 2.33µM; Pf growth 96h: 3.7µM; FBPA Giardia inh: inactive; Sm TGR block: inactive

Results for CCc1ccc2oc(C(=O)Nc3sc4c(c3C(=O)NC)CCCC4)cc(=O)c2c1 ?
HCMV inh: inactive; Sm TGR block: inactive

What do the screens show for `COCCCNc1ccn2nc(-c3ccc(OCCN4CCOCC4)cc3)cc2n1`?
HCMV inh: inactive

What do the screens show for `COc1ccc(Nc2ncc(C(=O)Nc3cccc(OC)c3)c3ccccc23)cc1`?
HCMV inh: inactive; Sm TGR block: inactive

How did Cc1cccc(C(=O)NC(=S)NNC(=O)Cc2ccccc2)c1 do in these assays?
HCMV inh: -83.5; Pf growth 48h: inconclusive; Pf growth 96h: inconclusive; FBPA Giardia inh: inconclusive; Sm TGR block: inactive

Results for Cc1cccc(NC(=O)CCC2CCN(Cc3nccs3)CC2)c1 ?
HCMV inh: inactive; Pf growth 48h: inactive; Pf growth 96h: 9.28µM; Sm TGR block: inactive

How did CO/N=C(\C(=O)N[C@@H]1C(=O)N2C(C(=O)[O-])=C(C[N+]3(C)CCCC3)CS[C@@H]12)c1csc(N)n1 do in these assays?
Pf growth 48h: inactive; Pf growth 96h: inactive; FBPA Giardia inh: inactive

How did COc1ccc(S(=O)(=O)Cc2ccc(C(=O)N3CCN(c4ccccc4)CC3)o2)cc1 do in these assays?
HCMV inh: inactive; Pf growth 48h: inconclusive; Pf growth 96h: inactive; FBPA Giardia inh: inactive; Sm TGR block: inconclusive

What do the screens show for `N#Cc1ccc(-c2nc3ccc(Cl)cn3c2Cc2ccsc2)cc1`?
HCMV inh: inactive

How did CCOCCn1c(N2CCCC2)nc2c1c(=O)[nH]c(=O)n2C do in these assays?
HCMV inh: inactive; Pf growth 48h: inactive; Pf growth 96h: inconclusive; FBPA Giardia inh: inactive; Sm TGR block: inconclusive

How did COc1cc2cc(-c3ccc(OC)c(OC)c3C)nc(N)c2cc1OC do in these assays?
HCMV inh: -92

What do the screens show for `CCOC(=O)C(C)NC(=O)CCc1nnc2ccc(N3CCC(C)CC3)nn12` (centres undefined)?
HCMV inh: inactive; Pf growth 48h: inactive[0.00184 µM]; Pf growth 96h: inconclusive; FBPA Giardia inh: inactive; Sm TGR block: inactive

What do the screens show for `N#Cc1c(-c2ccccc2)cc(-c2ccccc2)nc1SCC(O)CS(=O)(=O)Cc1ccc(Cl)cc1` (centres undefined)?
HCMV inh: inactive; Sm TGR block: inactive

What do the screens show for `C/C(=N\NC(=O)Cc1ccc(F)cc1)c1ccc(O)cc1`?
HCMV inh: inactive; Pf growth 48h: inactive; Pf growth 96h: inactive; FBPA Giardia inh: inactive; Sm TGR block: inactive

Results for COC(=O)C1=C(C)N(Cc2ccc(OC)c(OC)c2)C(=O)C1 ?
HCMV inh: inactive; Pf growth 48h: 13µM; Pf growth 96h: inconclusive; FBPA Giardia inh: inactive; Sm TGR block: inactive

What do the screens show for `CCOc1ccc(CC(=O)Nc2nnc3n2CCS3)cc1`?
HCMV inh: -60.7; Sm TGR block: inactive

What do the screens show for `COc1ccc2cc(C3CC(c4ccco4)=NN3S(=O)(=O)c3ccccc3)c(Cl)nc2c1` (centres undefined)?
HCMV inh: inactive; Pf growth 48h: inconclusive; Pf growth 96h: inconclusive; FBPA Giardia inh: inactive; Sm TGR block: inactive
